Records with an inconclusive call do not appear. Active and inactive are the calls of the source. Calls come from the whole dose curve; as a rule, active = well fitted curve in the direction sought with a large enough effect; inconclusive = small, poorly fitted or top-dose-only effect, or another doubt; inactive = no such curve, though single readings can be large; an effect the other way counts as inactive or inconclusive.

Here are results for ten molecules from PubChem BioAssay (NCATS).

The target of test [1] is Nuclear receptor subfamily 1 group I member 3 (Homo sapiens) (UniProt Q14994). The test is described as follows: Primary qHTS for agonist of constitutive androstane receptor (CAR) against the NCATS DSHEA and TCM libraries (AID 1794839).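 Note: HepG2 cells expressing human CAR with a CYP2B6 reporter plus PK11195 antagonist; luciferase reporter luminescence read with ONE-Glo.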 Summed up: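 Concentration–response screen in HepG2-CYP2B6-hCAR cells under 0.75 µM PK11195; 24 h exposure; luminescent reporter signal with multiplexed fluorescent viability.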
Background: qHTS replaces the single test concentration by a dilution series.

Test [2] in a line: HepG2 viability counterscreen (readout 2: ATP content) against the NCATS DSHEA and TCM libraries (AID 1794840).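 Note: HepG2 cells exposed to substances for about 24 h.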 Summed up:
(§1)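 After HepG2 cells attach for ~4 h, substances are added and incubated ~24 h at 37C, 5% CO2. GF-AFC fluorescence then CellTiter-Glo luminescence give protease and ATP readouts.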
In general terms: The purpose of a counterscreen is to sort out artefacts and off-target activity.

Test [3] is described as follows: HepG2 viability counterscreen (readout 1: protease activity) against the NCATS DSHEA and TCM libraries (AID 1794841).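 Note: cells exposed to compounds for about 24 h before the protease read.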 Summed up: as §1
In test [4] the target is Metallo-beta-lactamase type 2 (Klebsiella pneumoniae) (UniProt C7C422). The experiment in a line: qHTS to identify inhibitors of the New Delhi Metallo-beta-lactamase (NDM): assay validation screen against the NCATS LOPAC Collection (AID 1794843). The essentials:
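Absorbance at 485 nm from nitrocefin turnover (50 uM solution added), read at plateau, gives the read-out. Compounds in DMSO were incubated first with 2 nM final NDM-1 in pH 7.0 HEPES buffer containing 1 uM ZnSO4 and 0.01% Tween20.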

The target of test [5] is Glutathione peroxidase 1 (Homo sapiens) (UniProt P07203). The test is described as follows: Primary qHTS Assay for Inhibitors of Recombinant Selenoprotein Glutathione Peroxidase 1 (GPX1) (AID 1845191). Note: nearly all actives have a fitted effect of over 65% in size. The essentials: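 GPX1 10 nM, GR 100 nM, GSH 1 mM, NADPH 0.5 mM, CHP 0.5 mM (final). 30-min cpd preincubation, RT. Ex340/Em450 read t=0, t=15 min.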
The target of test [6] is Phospholipid hydroperoxide glutathione peroxidase GPX4 (Homo sapiens) (UniProt P36969). The experiment in a line: Primary qHTS Assay for Inhibitors of Recombinant Selenoprotein Glutathione Peroxidase 4 (GPX4) (AID 1845192). Note: nearly all actives have a fitted effect of over 65% in size. Summed up: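 qHTS, GR-coupled: GPX4 200 nM + cpd 30 min RT → GSH 1 mM, NADPH 0.5 mM, GR 100 nM → CHP 0.5 mM start; fluor 340/450 at t0 and t15 min; no-enzyme wells as control.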

The nature of test [7]: Quantitative High-Throughput drug screen in 47 multiple myeloma cell lines against the NCATS MIPE library collection: Delta47_JCRB cell viability assay (AID 1918925; note: potency is the fitted concentration of half-maximal effect; nearly all actives have a fitted effect of over 45% in size). Summed up:
(§2)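 Primary qHTS used for cherry-picking: cells at 500/well, library compounds for 48 h (37C, 5% CO2), luminescent ATP assay.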

Test [8] is described as follows: Quantitative High-Throughput drug screen in 47 multiple myeloma cell lines against the NCATS MIPE library collection: EJM_DSMZ cell viability assay (AID 1918926; note: nearly all actives have a fitted effect of over 30% in size; note: potency is the fitted concentration of half-maximal effect). Summed up:
as §2

Test [9] in a line: Quantitative High-Throughput drug screen in 47 multiple myeloma cell lines against the NCATS MIPE library collection: Karpas417_ECACC cell viability assay (AID 1918961). Note: potency is the fitted concentration of half-maximal effect. The settings on record: Karpas417 myeloma viability, CellTiter-Glo ATP luminescence, 48 h; viability (% of DMSO): at 45.8 µM (top of the series). The essentials: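 Luminescent ATP measurement with CellTiter-Glo gives viability, scaled between DMSO-only wells (100%) and media-only wells (0%). Cells, 500 per well, faced library compounds for 48 hours at 37C.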

The target in test [10] is Luciferin 4-monooxygenase (Photinus pyralis) (UniProt P08659). The test is described as follows: Primary firefly luciferase (FLuc) qHTS assay for identification of artifact compounds. (AID 1845220). Note: nearly all actives have a fitted effect of over 60% in size. The conditions noted are these: outcome: dose series up to 54.1 µM. The essentials:
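In this counter-screen for luciferase artifacts, test compounds met substrate (10 uM each luciferin and ATP) before 10 nM enzyme started the reaction. Light output was measured 5 min later.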

A short description of test [11]: Primary fluorescence-based thiol-reactive (MSTI) qHTS assay for identification of artifact compounds. (AID 1845221).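 Note: thiol-reactive compounds lower the probe fluorescence signal; nearly all actives have a fitted effect of over 65% in size.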 The essentials:
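A multi-concentration qHTS design tested compounds against 4 uM MSTI, pH 7.4 phosphate-buffered saline. Plates were protected from light for 1 h at room temperature before imaging fluorescence.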

Test [12] relates to Nanoluciferase (engineered Oplophorus gracilirostris luciferase). The experiment in a line: Primary Nanoluciferase (NLuc) qHTS assay for identification of artifact compounds. (AID 1845222).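 Note: NLuc secreted into diluted conditioned medium of S16 cells.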 Summed up: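 Using secreted nanoluciferase in S16 culture medium (0.22 um filtered, 1:55 dilution), compounds were preincubated 15 min at RT. Signal was generated with Nano-Glo reagent (1:100) over 5 min.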

Test [13] can be described thus: Primary redox qHTS assay for identification of artifact compounds. (AID 1845223). Summed up:
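Redox-cycling detection via DTT (250 uM final) oxidation coupled to Amplex Red (25 uM)/HRP (250 mU/mL) in HBSS. 15 min preincubation plus 30 min after DTT, room temperature. Ex/Em 525/598 nm; 4-parameter Hill fit against DMSO and 10 uM DA3003.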

Test [14] is described as follows: Quantitative High-Throughput drug screen in 47 multiple myeloma cell lines against the NCATS MIPE library collection: FR4_PLB cell viability assay (AID 1918924; note: nearly all actives have a fitted effect of over 35% in size; note: potency is the fitted concentration of half-maximal effect). The essentials:
(§3)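 qHTS of the MIPE 4.0 collection: 500 myeloma cells/well, 48 h drug exposure at 37C in 5% CO2, then CellTiter-Glo for 5 min at room temperature before luminescence reading.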

Test [15] is described as follows: Quantitative High-Throughput drug screen in 47 multiple myeloma cell lines against the NCATS MIPE library collection: Karpas620_DSMZ cell viability assay (AID 1918959). Note: nearly all actives have a fitted effect of over 30% in size. Note: potency is the fitted concentration of half-maximal effect. Summed up: as §3
Test [16] is described as follows: Quantitative High-Throughput drug screen in 47 multiple myeloma cell lines against the NCATS MIPE library collection: KMM1_JCRB cell viability assay (AID 1918960). Note: nearly all actives have a fitted effect of over 30% in size. Note: potency is the fitted concentration of half-maximal effect. The essentials: (§4)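 CellTiter-Glo luminescence after 48 h exposure gives viability, scaled between DMSO-only (100%) and media-only (0%) controls. Library compounds are pinned onto 500 myeloma cells per well, incubated at 37C with 5% CO2.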

Test [17] can be described thus: Quantitative High-Throughput drug screen in 47 multiple myeloma cell lines against the NCATS MIPE library collection: AMO1_DSMZ cell viability assay (AID 1918927; note: nearly all actives have a fitted effect of over 30% in size; note: potency is the fitted concentration of half-maximal effect). The essentials:
as §2

Test [18] can be described thus: Quantitative High-Throughput drug screen in 47 multiple myeloma cell lines against the NCATS MIPE library collection: ARP1_JJKsccF8 cell viability assay (AID 1918928; note: nearly all actives have a fitted effect of over 40% in size; note: potency is the fitted concentration of half-maximal effect). The essentials: as §4
A short description of test [19]: Quantitative High-Throughput drug screen in 47 multiple myeloma cell lines against the NCATS MIPE library collection: ARD_JJKsccE7 cell viability assay (AID 1918929; note: potency is the fitted concentration of half-maximal effect). The essentials:
as §2

A short description of test [20]: Quantitative High-Throughput drug screen in 47 multiple myeloma cell lines against the NCATS MIPE library collection: KHM11_PLB cell viability assay (AID 1918962). Note: potency is the fitted concentration of half-maximal effect; nearly all actives have a fitted effect of over 35% in size. Summed up:
as §3

Phospholipid hydroperoxide glutathione peroxidase GPX4 (Homo sapiens), sequence (P36969 whole entry, looked up): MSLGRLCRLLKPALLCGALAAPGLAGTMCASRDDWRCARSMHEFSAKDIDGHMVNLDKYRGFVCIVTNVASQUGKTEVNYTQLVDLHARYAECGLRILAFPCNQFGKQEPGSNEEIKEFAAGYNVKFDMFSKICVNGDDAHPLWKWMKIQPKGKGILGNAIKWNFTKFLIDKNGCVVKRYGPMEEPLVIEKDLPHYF
Glutathione peroxidase 1 (Homo sapiens), sequence (P07203 whole entry, looked up): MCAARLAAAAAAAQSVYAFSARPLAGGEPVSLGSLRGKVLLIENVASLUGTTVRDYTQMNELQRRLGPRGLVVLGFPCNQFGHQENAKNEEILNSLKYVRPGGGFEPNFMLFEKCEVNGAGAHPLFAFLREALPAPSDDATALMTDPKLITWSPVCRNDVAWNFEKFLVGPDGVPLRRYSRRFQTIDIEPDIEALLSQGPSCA
Metallo-beta-lactamase type 2 (Klebsiella pneumoniae), sequence (C7C422 whole entry, looked up): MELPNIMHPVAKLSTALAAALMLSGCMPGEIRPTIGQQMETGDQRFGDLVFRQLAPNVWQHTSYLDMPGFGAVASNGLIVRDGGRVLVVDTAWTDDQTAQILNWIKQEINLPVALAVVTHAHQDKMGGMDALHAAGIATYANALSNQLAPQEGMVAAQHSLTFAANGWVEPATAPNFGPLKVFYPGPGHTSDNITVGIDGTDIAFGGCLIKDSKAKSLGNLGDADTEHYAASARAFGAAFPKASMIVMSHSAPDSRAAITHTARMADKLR
Nuclear receptor subfamily 1 group I member 3 (Homo sapiens), sequence (Q14994 whole entry, looked up): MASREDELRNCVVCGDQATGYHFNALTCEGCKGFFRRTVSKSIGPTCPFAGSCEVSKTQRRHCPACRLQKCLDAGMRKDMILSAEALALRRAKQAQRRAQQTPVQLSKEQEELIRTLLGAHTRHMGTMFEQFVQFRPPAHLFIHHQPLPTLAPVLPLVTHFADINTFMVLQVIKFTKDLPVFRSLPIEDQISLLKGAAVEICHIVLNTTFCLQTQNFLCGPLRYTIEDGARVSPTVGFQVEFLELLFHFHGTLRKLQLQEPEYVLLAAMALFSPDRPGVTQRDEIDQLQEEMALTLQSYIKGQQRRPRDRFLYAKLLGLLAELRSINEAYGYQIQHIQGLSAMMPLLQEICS

In the case of `O=c1c(O)c(-c2ccc(O)c(O)c2)oc2cc(O)cc(O)c12`, the outcome in [1], in [2], in test [3] and in [4] was inactive. Also, the Potency entry in [5] and in test [6] was “inactive” each time. Moreover, the Potency in test [7] is 11.8 µM (active); in test [8] it was 20.9 µM (active); in test [9], 0.0166 µM (active).
With `Clc1ccc2c(c1)C(N1CCNCC1)=Nc1ccccc1O2`, the call in test [4], in test [10], in [11], in test [12] and in [13] was inactive. The Potency entry in test [5], in test [6], in test [14], in test [8], in test [15] and in test [16] was “inactive” each time.
For the molecule `NC(=O)NO`, the molecule was classed as inactive in test [4]. Moreover, the Potency result in test [5] and in [6] was “inactive” in each case. Moreover, the Potency in test [14] is 3.32 µM (active); in test [7], 2.35 µM (active); in test [8] it was 0.526 µM (active); in test [17], 4.69 µM (active); in test [18], 2.96 µM (active); in test [19], 0.235 µM (active). The Potency was 3.72 µM (active) in test [15], 0.235 µM (active) in test [16], 1.48 µM (active) in test [9] and 2.96 µM (active) in test [20].
Take `CN1CCN(C2=Nc3cc(Cl)ccc3Nc3ccccc32)CC1`: the outcome in test [4] was inactive. Moreover, the Potency result in test [5], in test [6], in [14], in [8] and in test [18] was “inactive” in each case. Moreover, the Potency in [7] was 20.9 µM (active); in test [16], 16.6 µM (active).
With `COc1ccc(C2CNC(=O)C2)cc1OC1CCCC1` (stereo not drawn), in [4], the outcome was inactive. Besides, the Potency entry in [5], in test [6], in test [14], in test [8], in test [17] and in test [18] was “inactive” each time. In addition, the Potency entry in [19], in test [15] and in test [9] was “inactive” in each case.
On to `NC12CC3CC(CC(C3)C1)C2`, for which, in [4], the result was inactive. For the same molecule, the Potency result in test [5], in test [6] and in test [14] was “inactive” in each case. Moreover, in test [7], the Potency was 16.6 µM (active).
Regarding `O=C(Nc1ccc([N+](=O)[O-])cc1Cl)c1cc(Cl)ccc1O`, in [4], the call was inactive. Also, the Potency result in test [5] and in test [6] was “inactive” in each case. For the same molecule, the Potency was 2.09 µM (active) in test [14]; 1.32 µM (active) in [7]; 1.87 µM (active) in test [8]; 0.526 µM (active) in [17]; 1.66 µM (active) in test [18]; 0.526 µM (active) in test [19]. Besides, the Potency is 0.935 µM (active) in test [15], 0.235 µM (active) in [16], 0.59 µM (active) in test [9] and 1.32 µM (active) in test [20].
Turning to `Nc1nnc(-c2cccc(Cl)c2Cl)c(N)n1`, the call in test [4] was inactive. Besides, the Potency result in [5], in test [6], in [14], in [8] and in [18] was “inactive” in each case. Also, in test [7], the Potency is 23.5 µM (active).
In the case of `NCCc1cnc[nH]1`, the molecule was called inactive in test [4]. Besides, the Potency entry in test [5], in test [6], in test [14], in test [17], in [18] and in test [19] was “inactive” in each case. For the same molecule, the Potency result in test [16] is “inactive”. For the same molecule, the Potency in test [8] was 14.8 µM (active); in [15] it was 0.0148 µM (active).
Turning to `CC(C)C(=O)Nc1ccc([N+](=O)[O-])c(C(F)(F)F)c1`, the result in [4] was inactive. In addition, the Potency entry in test [5], in [6], in test [14] and in test [18] was “inactive” throughout. In addition, the Potency was 3.32 µM (active) in test [7]; 1.48 µM (active) in test [8]; 4.69 µM (active) in [17]; 18.7 µM (active) in [19]; 1.05 µM (active) in test [15]; 18.7 µM (active) in test [16]. Further, the Potency in [20] is 6.62 µM (active).
